Rows were chosen to be rich in hits. Some 2.4% of all compounds tested hit in one or more screens of this group.
CHRM1 PAM – potentiates human M1 receptor response to acetylcholine. AID 588819. P11229. CHO-K1 hM1, Fluo-8 calcium fluorescence, ACh EC20; 0% = ACh EC20, 100% = maximal ACh. activation, % at 3 µM. 360,000 compounds, 0.088% hits; in the data active means activation above about 19%, passing the limit was not always enough
Target sequence (P11229 whole entry, looked up): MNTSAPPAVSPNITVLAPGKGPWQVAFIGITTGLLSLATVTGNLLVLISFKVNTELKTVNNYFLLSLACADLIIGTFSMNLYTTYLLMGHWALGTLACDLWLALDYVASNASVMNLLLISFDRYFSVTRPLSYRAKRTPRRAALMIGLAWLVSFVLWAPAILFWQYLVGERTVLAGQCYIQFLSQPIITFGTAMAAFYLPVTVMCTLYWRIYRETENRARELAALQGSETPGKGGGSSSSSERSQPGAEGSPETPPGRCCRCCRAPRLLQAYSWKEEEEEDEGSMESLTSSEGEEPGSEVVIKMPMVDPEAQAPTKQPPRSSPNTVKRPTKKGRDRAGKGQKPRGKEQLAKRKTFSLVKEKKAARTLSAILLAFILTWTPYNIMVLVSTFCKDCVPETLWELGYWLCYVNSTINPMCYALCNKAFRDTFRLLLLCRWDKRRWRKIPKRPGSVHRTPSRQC
CHO-K1 Ca antag – M1 antagonist counterscreen hit in parental CHO-K1 cells | inhibition, % at 3 µM | ATP-induced calcium, Fluo-8 fluorescence | 360,000 compounds, 0.6% hits;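 active means inhibition above a per-plate cutoff, the plate's mean sample inhibition plus 3 SD, cut at about 24% in these data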;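 further: 0% = DMSO plus EC80 ATP and 100% = DMSO alone without ATP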
M1 ag – human M1 muscarinic receptor agonism | P11229 | CHO-K1 hM1, Fluo-8 calcium fluorescence, agonist mode; 0% DMSO, 100% acetylcholine EC100 | activation, % at 3 µM | 360,000 compounds, 0.33% hits;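 active means activation above the run's mean compound activation plus 3 SD, cut at about 16% in these data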;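 further: peak over basal fluorescence ratio within a 140 s kinetic read after compound addition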
M1 PAM parental – nonselective activator or artifact in parental CHO-K1 calcium assay; AID 602247; 360,000 compounds, 0.02% hits; activation, % at 3 µM; ATP EC20, Fluo-8 calcium fluorescence; 0% at ATP EC20, 100% at ATP max;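 active means activation above the run cutoff, the mean activation of all test compounds plus 3 SD, cut at about 40% in these data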;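 further: peak over basal fluorescence ratio in a 140 s read after ATP addition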
CHRM1 antagonist – antagonists of human M1 muscarinic receptor; AID 588852; inhibition, % at 3 µM; 360,000 compounds, 1.3% hits; CHO-K1 hM1, Fluo-8 calcium fluorescence, ACh EC80 antagonist;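 active means percent inhibition above its own plate's cutoff, namely the mean of that plate's compound wells plus 3 SD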;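 further: peak over basal fluorescence ratio during 140 s after agonist addition; 0% = ACh EC80 plus DMSO and 100% = DMSO alone without agonist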
CHO-K1 Ca ag – nonselective activator or artifact in parental CHO-K1 cells | Fluo-8 calcium fluorescence; scaled to maximal ATP response, vehicle zero | activation, % at 3 µM | 360,000 compounds, 0.48% hits; in the data active means activation above about 15%;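 further: untransfected CHO-K1 host cells lacking M1 receptor as counterscreen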
* = called active by the depositor.

For Oc1ccc(C[C@@H]2CNCCN2CCc2cc(C(F)(F)F)cc(C(F)(F)F)c2)cc1 the results were CHRM1 PAM 25*, CHO-K1 Ca antag -6, M1 ag -1, M1 PAM parental 7, CHRM1 antagonist -6 and CHO-K1 Ca ag 2.
Screening Cc1ccc(-n2nc(C(=O)c3ccccc3)n3c(=O)cc(-c4ccccc4)nc23)cc1 returned CHRM1 PAM -6, CHO-K1 Ca antag -3, M1 ag -4, M1 PAM parental 18, CHRM1 antagonist 37* and CHO-K1 Ca ag 1.
S=C(Nc1ccc2nsnc2c1)NC1CCCCC1 was read as CHRM1 PAM -10, CHO-K1 Ca antag -11, M1 ag -3, M1 PAM parental 0, CHRM1 antagonist 5 and CHO-K1 Ca ag 4.
`Cc1ccc(NS(=O)(=O)c2cc([N+](=O)[O-])ccc2N/N=C/c2sc(N3CCOCC3)nc2-c2ccccc2)c(C)c1` gave CHRM1 PAM 9, CHO-K1 Ca antag -9, M1 ag -1, M1 PAM parental 16, CHRM1 antagonist -14 and CHO-K1 Ca ag 3.
`Cc1ccc(O)c(C2=NNC(c3ccc(Cl)cc3)C2)c1` (stereo not drawn) gave CHRM1 PAM 12, CHO-K1 Ca antag 10, M1 ag 23*, M1 PAM parental 12, CHRM1 antagonist 45* and CHO-K1 Ca ag 3.
`COc1ccc2c(COC(=O)c3cccc(S(=O)(=O)NCC(C)C)c3)cc(=O)oc2c1` gave CHRM1 PAM -24, CHO-K1 Ca antag 20, M1 ag -2, M1 PAM parental -12, CHRM1 antagonist 38* and CHO-K1 Ca ag 17*.
For C[C@H](CO)N1C[C@H](C)[C@@H](CN(C)S(=O)(=O)c2ccc(-c3ccccc3)cc2)OCc2cn(nn2)CCCC1=O the results were CHRM1 PAM 12, CHO-K1 Ca antag -6, M1 ag -9, M1 PAM parental 13, CHRM1 antagonist -20 and CHO-K1 Ca ag 0.
Screening Nc1ccn(CC(=O)NCCc2ccccn2)c(=O)n1 returned CHRM1 PAM 20, CHO-K1 Ca antag 7, M1 ag 2, M1 PAM parental -13, CHRM1 antagonist -10 and CHO-K1 Ca ag 0.
COc1ccc(C(=O)C(=O)c2ccc(OCCO)cc2)cc1 was read as CHRM1 PAM 30*, CHO-K1 Ca antag -15, M1 ag 2, M1 PAM parental 7, CHRM1 antagonist -20 and CHO-K1 Ca ag 1.
Screening COC(=O)c1cc(NC(=O)CN2CCc3cc4c(cc3C2)OCCCO4)cc(C(=O)OC)c1 returned CHRM1 PAM 7, CHO-K1 Ca antag 2, M1 ag -9, M1 PAM parental 8, CHRM1 antagonist -16 and CHO-K1 Ca ag -1.
For CCn1c(SCC(=O)NCc2ccc3c(c2)OCO3)nnc1-c1cccs1 the results were CHRM1 PAM 7, CHO-K1 Ca antag -7, M1 ag -6, M1 PAM parental 29, CHRM1 antagonist -10 and CHO-K1 Ca ag 0.
For COc1ccc(N2CC(O)(c3ccc(OC(F)F)cc3)[N+]3=C2CCCC3)cc1 (stereo not drawn) the results were CHRM1 PAM -19, CHO-K1 Ca antag -3, M1 ag -7, M1 PAM parental 7, CHRM1 antagonist 42* and CHO-K1 Ca ag 0.
For CC(=O)Nc1ccc(CN2CCCC(C(=O)c3cccc(C(F)(F)F)c3)C2)cc1 (stereo not drawn) the results were CHRM1 PAM -26, CHO-K1 Ca antag -3, M1 ag -9, M1 PAM parental 20, CHRM1 antagonist 64* and CHO-K1 Ca ag 3.
`COc1ccc(NCC(=O)n2c(C)c(C)c3ccccc32)cc1OC` gave CHRM1 PAM 13, CHO-K1 Ca antag -5, M1 ag -3, M1 PAM parental 8, CHRM1 antagonist -25 and CHO-K1 Ca ag 1.
Screening CCN(CC(=O)NCc1cccs1)C(=O)/C=C/c1cccc(Cl)c1Cl returned CHRM1 PAM 4, CHO-K1 Ca antag -3, M1 ag -6, M1 PAM parental 3, CHRM1 antagonist -6 and CHO-K1 Ca ag 1.
Screening O=C(Nc1nnc(CCN2CCCCC2)s1)c1ccccc1Cl returned CHRM1 PAM 5, CHO-K1 Ca antag -5, M1 ag -7, M1 PAM parental 11, CHRM1 antagonist -14 and CHO-K1 Ca ag 20*.
Screening Nc1c(C(=O)CSc2n[nH]c(-c3ccccc3Br)n2)c(=O)[nH]c(=O)n1C1CC1 returned CHRM1 PAM -6, CHO-K1 Ca antag -6, M1 ag -4, M1 PAM parental 7, CHRM1 antagonist 11 and CHO-K1 Ca ag 1.
Screening Cc1cc(C)n(CC(=O)N2c3ccccc3Sc3ccccc32)n1 returned CHRM1 PAM -22, CHO-K1 Ca antag 11, M1 ag -6, M1 PAM parental -5, CHRM1 antagonist 38* and CHO-K1 Ca ag 1.
`CCCCNC(=S)N(C)/N=C/c1ccc(OCC(=O)Nc2ccc(OC)cc2)c(OC)c1` gave CHRM1 PAM -19, CHO-K1 Ca antag 18, M1 ag -1, M1 PAM parental -3, CHRM1 antagonist 34* and CHO-K1 Ca ag 4.
For CC(OCCN1CCCC1)(c1ccc(F)cc1)c1ccc(F)cc1 the results were CHRM1 PAM -20, CHO-K1 Ca antag -6, M1 ag -8, M1 PAM parental 13, CHRM1 antagonist 92* and CHO-K1 Ca ag 2.
Cc1ccc2c(c1)nnn2C1CCN(S(=O)(=O)c2ccc(C(=O)N3C(C)CCCC3C)cc2)CC1 (stereo not drawn) was read as CHRM1 PAM -12, CHO-K1 Ca antag 16, M1 ag 1, M1 PAM parental -12, CHRM1 antagonist 33* and CHO-K1 Ca ag 6.
O=Nc1c(O)n(Cc2cccc(Cl)c2)c2ccccc12 was read as CHRM1 PAM 26*, CHO-K1 Ca antag 5, M1 ag 20*, M1 PAM parental -8, CHRM1 antagonist -17 and CHO-K1 Ca ag 0.
Screening CCCCOC(=O)c1ccc(O)cc1 returned CHRM1 PAM -3, CHO-K1 Ca antag -3, M1 ag -6, M1 PAM parental -6, CHRM1 antagonist 9 and CHO-K1 Ca ag 0.
Screening O=C(Nc1cc(Cl)ccn1)C1(c2ccccc2)CC1(Cl)Cl (stereo not drawn) returned CHRM1 PAM 4, CHO-K1 Ca antag -2, M1 ag -2, M1 PAM parental -16, CHRM1 antagonist -11 and CHO-K1 Ca ag 0.
`Cc1cccc(N2CN(S(=O)(=O)c3cccc([N+](=O)[O-])c3)c3nc4ccccc4nc32)c1` gave CHRM1 PAM 6, CHO-K1 Ca antag -14, M1 ag -1, M1 PAM parental 24, CHRM1 antagonist -11 and CHO-K1 Ca ag 1.
Cc1c(C(=O)NC(=S)Nc2ccc(NC(=O)c3cccs3)cc2)cccc1[N+](=O)[O-] was read as CHRM1 PAM -15, CHO-K1 Ca antag 2, M1 ag 2, M1 PAM parental 9, CHRM1 antagonist 33* and CHO-K1 Ca ag 6.

Screening results as filed in PubChem BioAssay.
